High-throughput results deposited in PubChem by National Center for Advancing Translational Sciences (NCATS).
Vaccinia Venus – inhibitors of vaccinia virus (Venus reporter). AID 720580. Potency, µM (series often up to 36.5 µM), without a hit: top-dose activity change, negative = inhibition, hits mostly inhibitors. hit rate 0.46% among 330,000. Vaccinia virus Venus reporter expression, fluorescence; calls by dose curve; tested in A549 cells; also: nearly all actives have a fitted effect of over 30% in size
HCV inh – blocks hepatitis C virus; Huh7.5.1 HCVcc-Cre infection, luciferase reporter, 44 h; Potency, µM (series often up to 41.8 µM), for inactives: at the top dose activity change, negative = inhibition, hits mostly inhibitors; hit rate 3.4% among 340,000; AID 651820; active = well fitted inhibition curve with a large enough effect; inconclusive = small, poorly fitted or top-dose-only effect, or another doubt; inactive = no such curve, though single readings can be large or run the other way
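Reporter virus HCVcc-Cre (~0.5 moi) infects cells exposed to compound; seeding density 1,000 cells/well with 4 h settling beforehand. Luminescence, 15 sec read, taken 44 h post-infection following a 15 min RT substrate incubation.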
Vaccinia mCherry – inhibitors of vaccinia virus infection (mCherry reporter signal) | Vaccinia virus mCherry reporter infection, fluorescence | Potency, µM (top dose mostly 36.5 µM), inactives show at the top dose activity change, negative = inhibition, actives largely listed as inhibitors | hit rate 0.63% among 310,000 | AID 720579; calls by dose curve; tested in A549 cells; also: nearly all actives have a fitted effect of over 35% in size
Active calls of the source: *; [ ] = another dose, or the depositor's remark. Most compounds without a hit are left out; they make up all but 3.3% or so of the library. % is scaled to controls: 0 for no effect and ±100 for the full control effect; potency is read from the fitted curve at half-maximal effect.

Screening Cc1ccc(N=Nc2cc(C)ccc2O)c(C)c1 returned HCV inh 7.2%.
COc1ccccc1NC(=O)c1ccccc1C(=O)Nc1ccccc1OC was read as Vaccinia Venus -15.2%, HCV inh 8.2% and Vaccinia mCherry -12.3%.
N#Cc1ccccc1S(=O)(=O)N1CCN(c2nc(-c3ccccc3)nc3ccccc23)CC1 was read as Vaccinia Venus -15.8% and Vaccinia mCherry inconclusive.
COc1cc(C2C3=C(COC3=O)Oc3cc4c(cc32)OCO4)cc(OC)c1O (stereo not drawn) was read as Vaccinia Venus inconclusive, HCV inh -18.4% and Vaccinia mCherry 31.6µM*.
Screening Cc1c(NC(=O)c2cc3ccccc3o2)cccc1-c1nc2ccccc2o1 returned Vaccinia Venus -9.4% and Vaccinia mCherry -20.5%.
Screening O=C(Nc1ccc(Br)cc1)C1CCN(c2cnccn2)CC1 returned Vaccinia Venus -11.0%, HCV inh -7.1% and Vaccinia mCherry -7.2%.
For CN1CCN(CCCNC(=O)c2ccc3c(=O)n(CCc4ccccc4)c(=O)[nH]c3c2)CC1 the results were Vaccinia Venus -9.6%, HCV inh -39.1% and Vaccinia mCherry -0.4%.
CCN(CC)c1nc2c3c(nc4c(c3c1C#N)CC(=O)N4c1ccc(Cl)cc1)NC(C)=N2 was read as Vaccinia Venus 16.2%, HCV inh inconclusive and Vaccinia mCherry inactive.
For CN(c1ccccc1)S(=O)(=O)c1cccc(NC(=O)CN2CCc3ccccc3C2)c1 the results were Vaccinia Venus -2.1%, HCV inh -4.7% and Vaccinia mCherry -9.8%.
For NS(=O)(=O)c1ccc(CNC(=O)c2ccncc2)cc1 the results were HCV inh 11.3%.
COc1ccc(-c2ccc(NS(=O)(=O)c3cc(C)c(C)cc3C)cc2)nn1 was read as Vaccinia Venus -8.7% and Vaccinia mCherry -16.7%.
Cc1ccc(NC2=C(C(=O)c3ccccc3)N(C)S(=O)(=O)c3ccccc32)cc1 was read as Vaccinia Venus -25.3%, HCV inh 11.2µM* and Vaccinia mCherry inconclusive.
CCOc1ccc(Cn2c(=O)sc3ccccc32)cc1OC was read as HCV inh 10µM*.
`CCc1nccc2c1[nH]c1ccccc12` gave Vaccinia Venus -6.4%, HCV inh 11.2µM* and Vaccinia mCherry -1.7%.
C[C@]12c3[nH]c4cc(-c5ccco5)ccc4c3CCN1C(=O)[C@@H](CC(=O)NCC13CC4CC(CC(C4)C1)C3)C[C@@H]2C(=O)N1CCCCC1 was read as Vaccinia Venus inconclusive, HCV inh 6.5% and Vaccinia mCherry 11.2µM*.
Screening C/C(=N\Nc1nncc2ccccc12)c1ccc(O)cc1 returned Vaccinia Venus -2.2%, HCV inh 7.08µM* and Vaccinia mCherry inconclusive.
`Cc1ccc(S(=O)(=O)N2CCOCC2)cc1C(=O)N1CCN(c2ccc(C(F)(F)F)cn2)CC1` gave Vaccinia Venus -6.1%, HCV inh 10µM* and Vaccinia mCherry inactive.
For Cc1ccc(C)c2c3c([nH]c12)-c1nonc1CC3 the results were Vaccinia Venus -10.8% and HCV inh 10µM*.
CSc1nc(=O)[nH]c2nc[nH]c12 was read as Vaccinia Venus -8.9% and Vaccinia mCherry -15.1%.
Screening CCc1cc2c(N3CCN(C)CC3)ncnc2s1 returned Vaccinia Venus 6.0%, HCV inh -10.0% and Vaccinia mCherry 2.9%.
Screening Nc1c(Cl)ncnc1N/N=C/c1ccccn1 returned Vaccinia Venus inconclusive, HCV inh inconclusive and Vaccinia mCherry 2.24µM*.
CC(=O)N1c2c(cc(Br)cc2S(=O)(=O)NCc2ccccc2Cl)CC1C (stereo not drawn) was read as Vaccinia Venus 6.9% and Vaccinia mCherry -5.4%.
Screening O=C(CN1C(=O)NC2(CCCCCC2)C1=O)c1ccc(F)cc1 returned Vaccinia Venus -11.5%, HCV inh -4.9% and Vaccinia mCherry -3.0%.
CC1Sc2ccc(C(=O)Nc3ccc(S(=O)(=O)N(C)C)cc3)cc2NC1=O (stereo not drawn) was read as Vaccinia Venus -12.7%, HCV inh inconclusive and Vaccinia mCherry -13.5%.
CN(CC(=O)Nc1ccc(Cl)c(C(F)(F)F)c1)C(=O)C1CCN(C(=O)c2ccc(Cl)cc2)CC1 was read as HCV inh 11.2µM*.
`CCCn1c(CN(C)Cc2ccccc2)nc2c1c(=O)n(C)c(=O)n2C` gave HCV inh 7.94µM*.
Screening CC(C)COc1cccc(C(=O)Nc2ccc(S(=O)(=O)N3CCOCC3)cc2)c1 returned Vaccinia Venus inconclusive, HCV inh inconclusive and Vaccinia mCherry -20.1%.
